Sampled rows, rich in hits. Any-hit rate of the full collection: about 6.9%.
NS3h inh CB – blocks HCV NS3 helicase binding to DNA; NS3h Cy5-dT15 DNA binding, fluorescence polarization; inhibition, % at 100 µM; hit rate 1.6% among 16,000; AID 687043;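 active means inhibition above the average over every tested compound plus 3 SD, cut at about 40% in these data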
Cy5 interf NS3h – counter-screen for HCV NS3 helicase inhibitors: fluorescence interference; Cy5-dT15 DNA with NS3h; actives lie on both sides; signal over control mean, under 1 quenches; AID 720488; fluorescence interference ratio at 100 µM; hit rate 6% among 16,000;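 active means compound fluorescence over control fluorescence at most 0.8, a quencher, or at least a set upper limit, an enhancer; inactive means ratio between 0.8 and the set upper limit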
* marks the source's active call; other numbers are inactive results.

SMILES	NS3h inh CB	Cy5 interf NS3h
CC(=O)c1ccc(NC(=S)NC(NC(=O)c2ccc(C)cc2)C(Cl)(Cl)Cl)cc1 (stereo not given)	-8	0.99
O=C(/C=C/c1ccccc1)NC(=S)Nc1ccc(Br)cn1	-2	1
O=C(Nc1ccccc1C(=O)N1CCN(Cc2ccccc2)CC1)c1ccc([N+](=O)[O-])cc1	7	0.99
c1ccc(Nc2ccc3nc4ccccc4nc3c2)cc1	15	0.55*
Cc1ccc(N2C(=O)/C(=C/c3ccc(OCc4cccc(C(=O)O)c4)cc3)C(=O)NC2=S)cc1	28	1.1
CCOc1cc(C(=S)N2CCOCC2)cc(Br)c1O	21	0.72*
CCOC(=O)c1c(C)[nH]c(C=C2C(=O)C=Cc3ccccc32)c1O	-8	0.43*
O=C1NC(=S)N/C1=C/c1ccc(O)c(Cl)c1	-4	0.98
COc1ccc(C2C=C(Nc3ccc(C)cc3)C(=O)N2c2ccc(C)cc2)cc1OC (stereo not given)	-8	0.96
O=C(CSc1cccc2cccnc12)OCC(=O)c1ccccc1	-10	0.93
CC1CCN(C(=O)c2ccccc2)CC1	-2	0.68*
Cc1ccc(C2Nc3ccccc3NC3=C2C(=O)CC(c2ccccc2)C3)s1 (stereo not given)	3	1
O=C1C(=O)N(CC2CCCO2)C(c2ccccc2)C1=C(O)c1ccccc1 (stereo not given)	8	1.1
O=C1C2C3C=CC(C3)C2C(=O)N1c1cccc(Oc2cccc(Oc3cccc(N4C(=O)C5C6C=CC(C6)C5C4=O)c3)c2)c1 (stereo not given)	-1	0.87
Cc1cc(C)nc(Sc2ccc3nnc(C(F)(F)F)n3n2)n1	-1	1
COc1ccc(Cl)cc1NC(=O)C1=C(C)NC(=S)NC1c1ccccc1Br (stereo not given)	9	0.99
CCOc1ccc(NC(=S)NC(NC(=O)Cc2cccc3ccccc23)C(Cl)(Cl)Cl)cc1 (stereo not given)	-8	1
C=CCOC(=O)C1=C(C)NC(C)=C(C(=O)OCC=C)C1c1ccccc1F	23	0.88
CCOc1cccc(C(=O)Nc2nc3ccc(C)cc3s2)c1	0	0.69*
O=C1S/C(=C/c2ccc3c(c2)OCO3)C(=O)N1CN1CCCC1	-8	0.57*
COc1cccc(CN2CCN(Cc3cccc4ccccc34)CC2)c1	-12	0.97
CCOc1ccc(N2C(=O)NC(=O)/C(=C\c3ccc(OCC)c(Cl)c3)C2=O)cc1	14	1
Cc1ccc(C2=C/C(=C/c3ccc(-c4ccc([N+](=O)[O-])cc4)o3)C(=O)O2)cc1	9	1
O=[N+]([O-])c1ccc(N2CCNCC2)cc1Sc1cccc2cccnc12	2	0.75*
CC1(c2ccc([N+](=O)[O-])cc2)CC1(Br)Br (stereo not given)	5	1.1
SMILES	NS3h inh CB	Cy5 interf NS3h
Cc1ccc(C(=O)NC(NC(=S)Nc2cccc3ccccc23)C(Cl)(Cl)Cl)cc1 (stereo not given)	5	0.71*
CCOc1ccc(N(CC(=O)N2CCN(c3ccccc3OC)CC2)S(C)(=O)=O)cc1	4	1
CCOc1ccc(C2C(C(C)=O)=C(O)C(=O)N2CCN(C)C)cc1 (stereo not given)	5	1
Cc1cccc(-n2c(O)c(C3=c4ccccc4=NC3=O)sc2=O)c1	4	0.92
COc1ccc(C2C(=C(O)c3ccc(Cl)cc3)C(=O)C(=O)N2CCCn2ccnc2)cc1 (stereo not given)	3	1.1
Cc1c(Cl)c([N+](=O)[O-])nn1CC(=O)Nc1cc(C(F)(F)F)ccc1Cl	1	0.62*
COc1cc(/C=C2\SC(N)=NC2=O)c([N+](=O)[O-])cc1OC	-15	0.77*
CSc1ccc(S(=O)(=O)N(CC(=O)Nc2ccc(C(C)=O)cc2)c2ccc(C)cc2)cc1	17	0.73*
Cc1cc(=O)n2ccc(CN(C)C)c(O)c2n1	5	0.62*
Cc1ccc(Cl)cc1NC(=O)CSc1nnc(SCC(=O)Nc2cc(Cl)ccc2C)s1	-30	0.92
CN(C1=NC(=O)/C(=C\c2ccc(Cl)cc2)S1)c1ccc(O)cc1	8	0.98
COC(=O)c1cccc(N2C(=O)c3ccc(Oc4ccc(NC(C)=O)cc4)cc3C2=O)c1	-25	1.3*
CCOC(=O)c1c(-c2ccc(C)cc2)csc1NC(=O)C1CC1	8	1
COc1cccc(C2=NN(C(=O)CCc3ccccc3)C(O)(C(F)(F)F)C2)c1 (stereo not given)	10	0.96
O=C1S/C(=C\c2cccs2)C(=O)N1c1ccccc1	1	0.64*
CCN(CC)c1ccc(/C=C2\C(=O)NC(=O)N(c3cccc(C)c3)C2=O)c(OC)c1	13	1.3*
Cc1ccc(C(O)(CNCc2ccccc2)c2ccc(Br)cc2)cc1 (stereo not given)	7	0.93
CCN(C(=O)c1ccccc1Cl)c1ccccc1	7	0.67*
CN1CCN(C(=O)CCN2C(=O)/C(=C/c3cccs3)SC2=S)CC1	0	0.58*
CS(=O)(=O)N(Cc1ccc(Cl)cc1)c1ccc(C(=O)NCc2ccncc2)cc1	21	1.1
CN1C(=O)NC(=O)/C(=C\c2ccc(Cl)cc2)C1=O	6	1
Cc1cccc(OCCNc2cc(Cl)ccc2[N+](=O)[O-])c1	14	0.82
COc1cc(OC)c(/C=C2\C(=O)NC(=O)N(c3cccc(C)c3)C2=O)cc1Br	-1	1
CCOc1ccccc1NC(=O)c1c(NC(=O)C(F)(F)F)sc2c1CCCCC2	33	1.2*
CCOC(=O)c1ccc(NC(=O)CN(c2ccccc2OC)S(=O)(=O)c2ccccc2)cc1	7	1
SMILES	NS3h inh CB	Cy5 interf NS3h
Cc1cc(Cl)ccc1OCC(=O)Nc1ccc(Cl)cn1	11	1
Cc1cc(Nc2cccc(F)c2)n2c(nc3ccccc32)c1C#N	2	1
COc1ccc(C2CC(c3c(-c4ccccc4)c4cc(Br)ccc4[nH]c3=O)=NN2C(=O)CCC(=O)O)cc1 (stereo not given)	8	1.1
COC(=O)c1cc(NC(=O)COc2cc(C)c(Cl)c(C)c2)cc(C(=O)OC)c1	2	1.1
COc1ccc(C(=O)/C=C/c2ccc(-c3ccccc3[N+](=O)[O-])o2)cc1	5	1
Cc1ccc2nc3nc(C)cc(C)c3c(N)c2c1	-5	0.71*
O=C(Nc1ccc(-c2nc3ccccc3c(=O)o2)cc1)c1ccccc1F	-2	0.89
C=CCN(CC=C)Cn1[nH]c(=O)ccc1=O	15	0.75*
O=C(Nc1ccc(S(=O)(=O)N2CCCCCC2)cc1)C(F)(F)F	14	0.77*
Cc1ccc(NC(=O)COc2ccccc2Cl)c(C(=O)O)c1	1	1
CN1C(=O)/C(=C2/C(=O)N(CC(N)=O)c3ccccc32)SC1=S	3	0.88
O=C(CSc1ccccn1)OCC(=O)c1ccc(Br)cc1	4	0.64*
COc1ccc(/C=N\n2cnnc2)cc1COc1ccccn1	3	0.97
CSc1nnc(-c2ccc(C)cc2)o1	12	0.69*
COc1ccc2oc(C(Cl)(Cl)Cl)cc(=O)c2c1	1	0.91
COC(=O)C1=C(C)NC2=C(C(=O)c3ccccc32)C1c1ccc(-c2ccc([N+](=O)[O-])cc2OC)o1 (stereo not given)	19	1.1
CC(C1CC1)N(Cc1ccccc1)C(=O)c1ccc(F)cc1 (stereo not given)	10	0.59*
O=C(COc1ccc(/C=N\NS(=O)(=O)c2ccccc2)cc1)Nc1ccccc1	11	0.96

Bioassay records from PubChem BioAssay.
